Here are results for 13 compounds from PubChem BioAssay (NCI).

Molecules are shown by their SMILES. About 83,000 compounds went through this panel and 20% of them were active in at least one assay; those are over-represented in the sample as a whole.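 Treatment: one concentration, 48 hours, 96-well format. Scoring: percent growth, with anything below 10 considered active.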 Unmarked numbers belong to inactive results. The source made the active and inactive calls.

Some test systems named below: HCT-15 colon; HT29 colon; SNB-75 CNS; SNB-19 CNS; U251 CNS; PC-3 prostate; SK-MEL-5 melanoma; UACC-62 melanoma; SK-MEL-28 melanoma.
What all share (test): NCI-60 one-dose screen, 48 h (100 = growth as untreated, 0 = no growth, -100 = all killed)
What all share (conditions): 10 µM unless noted

As for `CCSc1ncnc2c1ncn2C1OC(CO)C(O)C1O` (configuration not stated), the growth is 30.9% in the assay with HCT-15 colon; 19.1% in the assay on HT29 colon; 57% in the assay with SNB-75 CNS; 34.1% with SNB-19 CNS; 54.5% with U251 CNS; 16.8% in the assay with PC-3 prostate. For the same compound, the figures for the growth with SK-MEL-5 melanoma, with UACC-62 melanoma and with SK-MEL-28 melanoma were 32.6%, 50.7% and 83.1%, respectively.
As for `COc1ccc(C(=O)/C=C/c2cc(-c3cc(OC)c(OC)c(OC)c3)n[nH]2)cc1OC`, the growth with HCT-15 colon is -16.4% (active); in the assay on HT29 colon it was -71% (active); in the assay on SNB-75 CNS, 33.2%; in the assay on SNB-19 CNS, 35.2%; in the assay with U251 CNS, -85.5% (active); with PC-3 prostate, 20.3%. Moreover, the growth in the assay on SK-MEL-5 melanoma was 12.3%; in the assay on UACC-62 melanoma, 34.1%; in the assay on SK-MEL-28 melanoma, -60.6% (active).
`COc1cc(-c2cc(-c3nc4ccccc4[nH]3)[nH]n2)cc(OC)c1OC`: the growth with HCT-15 colon was 48.8%; in the assay on HT29 colon, 69.3%; in the assay with SNB-75 CNS, 51.9%; in the assay on SNB-19 CNS, 86.9%; in the assay with U251 CNS, 55.8%; in the assay on PC-3 prostate, 5.47% (active). For the same compound, the growth was -44.4% (active) in the assay with SK-MEL-5 melanoma, 34.5% with UACC-62 melanoma and 61.8% in the assay with SK-MEL-28 melanoma.
On to `O=C(O)c1cccc2c1Cc1cc([N+](=O)[O-])ccc1-2`, for which the growth in the assay with HCT-15 colon is 106%; in the assay with HT29 colon, 112%; in the assay on SNB-75 CNS, 83.5%; with SNB-19 CNS, 108%; in the assay on U251 CNS, 104%; in the assay on PC-3 prostate it was 110%. In addition, the results for the growth in the assay with SK-MEL-5 melanoma, in the assay on UACC-62 melanoma and in the assay with SK-MEL-28 melanoma were 105%, 102% and 108%, respectively.
With `COc1ccc(-c2cc(/C=C/C(=O)c3ccc(OC)c(OC)c3)[nH]n2)cc1`, the growth was 12.5% in the assay with HCT-15 colon; 1.11% (active) with HT29 colon; 9.56% (active) in the assay on SNB-75 CNS; 27% in the assay with SNB-19 CNS; 4.42% (active) with U251 CNS; 4.36% (active) in the assay with PC-3 prostate. Besides, the values for the growth in the assay on SK-MEL-5 melanoma, in the assay on UACC-62 melanoma and in the assay with SK-MEL-28 melanoma were 51.3%, 37.3% and 53.9%, respectively.
As to `CN1CCN(c2ccc3nc(-c4[nH]ncc4Nc4ncnc5[nH]ccc45)[nH]c3c2)CC1`, the growth in the assay with HCT-15 colon is 4.21% (active); in the assay on HT29 colon it was 7.01% (active); with SNB-75 CNS, -52.7% (active); in the assay with SNB-19 CNS it was 2.27% (active); with U251 CNS it was 7.05% (active); in the assay on PC-3 prostate, 11.7%. For the same compound, the growth was -13% (active) with SK-MEL-5 melanoma, 1.28% (active) with UACC-62 melanoma and -11.3% (active) with SK-MEL-28 melanoma.
For the compound `CN(C)c1ccc(-c2ccc(-c3ccc(C(=N)N)c(F)c3)s2)cc1`, the growth in the assay on HCT-15 colon is -80.8% (active); with HT29 colon, -61.2% (active); in the assay with SNB-75 CNS it was 98.9%; in the assay with SNB-19 CNS, -71% (active); with U251 CNS it was -96.2% (active); in the assay on PC-3 prostate it was -90.4% (active). Further, the growth with SK-MEL-5 melanoma was -64.9% (active); in the assay on UACC-62 melanoma, -93.3% (active); in the assay on SK-MEL-28 melanoma, 74.5%.
In the case of `C=C(C)[C@@H]1CC[C@]2(C=O)CC[C@]3(C)[C@H](CC[C@@H]4[C@@]5(C)C/C(=C/c6cccnc6)C(=O)C(C)(C)[C@@H]5CC[C@]43C)[C@@H]12`, the growth is 57.6% in the assay on HCT-15 colon; 72% with HT29 colon; 101% in the assay with SNB-75 CNS; 84.4% in the assay with SNB-19 CNS; 73.4% in the assay on U251 CNS; 41.8% with PC-3 prostate. The growth was 74.4% in the assay with SK-MEL-5 melanoma, 61.5% with UACC-62 melanoma and 93.3% in the assay with SK-MEL-28 melanoma.
Turning to `Cc1ccccc1-c1nc(C(Cl)Cl)nc2cc(-c3ccccc3)nn12`, the growth was 36.1% with HCT-15 colon; 13.7% with HT29 colon; 8.7% (active) in the assay with SNB-75 CNS; 69.8% with SNB-19 CNS; 47.2% in the assay with U251 CNS; 62% in the assay on PC-3 prostate. The growth in the assay on SK-MEL-5 melanoma was 86.4%; in the assay with UACC-62 melanoma it was 74.4%; with SK-MEL-28 melanoma, 97.3%.
For `Cc1nn(-c2ccc(Cl)cc2)c(=O)n1CCn1cnc2ccccc21`, the growth in the assay on HCT-15 colon is 104%; in the assay on HT29 colon, 102%; in the assay with SNB-75 CNS, 106%; with SNB-19 CNS it was 113%; with U251 CNS, 101%; with PC-3 prostate, 104%. Besides, the results for the growth in the assay on SK-MEL-5 melanoma, with UACC-62 melanoma and with SK-MEL-28 melanoma were 113%, 101% and 114%, respectively.
Consider `CC(C)(C)n1cc(-c2ccnc(NCCCNS(=O)(=O)c3ccc(Cl)cc3)c2)c(-c2cccc(F)c2)n1`, for which the growth is 9.66% (active) in the assay on HCT-15 colon; 27.6% in the assay with HT29 colon; 76.5% with SNB-75 CNS; 80% in the assay with SNB-19 CNS; 61.7% in the assay with U251 CNS; 49.7% in the assay with PC-3 prostate. Also, the growth with SK-MEL-5 melanoma was 70.7%; in the assay on UACC-62 melanoma, 84.6%; in the assay on SK-MEL-28 melanoma, 89.4%.
Turning to `COc1cccc(NC(=O)c2sc3nc4c(cc3c2N)C(=O)CCC4)c1`, the growth with HCT-15 colon was 15.7%; with HT29 colon, 4.77% (active); in the assay on SNB-75 CNS, -0.688% (active); in the assay with SNB-19 CNS, 41.6%; in the assay on U251 CNS, 14.3%; in the assay with PC-3 prostate it was 10.5%. The figures for the growth in the assay on SK-MEL-5 melanoma, in the assay with UACC-62 melanoma and in the assay on SK-MEL-28 melanoma were 3.83% (active), 34.5% and 62.9%, respectively.
Regarding `N#CC1=C(N)Oc2ccc3ccccc3c2C1c1ccccc1Cl` (configuration not stated), the growth was 24% in the assay on HCT-15 colon; 22.2% with HT29 colon; -2.04% (active) with SNB-75 CNS; 33.9% in the assay with SNB-19 CNS; 37.2% in the assay on U251 CNS; 46.1% in the assay on PC-3 prostate. Besides, the growth with SK-MEL-5 melanoma was 42.7%; with UACC-62 melanoma it was 24.2%; with SK-MEL-28 melanoma, 61.1%.
